Data published in PubChem BioAssay (NCI).
The panel holds about 83,000 compounds, 20% with a hit somewhere; the sample as a whole holds those more often.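 For each line, cells grew in 96-well plates with the test compound present at a single concentration for 48 hours.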 Active and inactive are the calls of the source. The calls were made as follows: active = growth percent below 10; inactive = the rest.

How the values were obtained:
Assay in all cases: NCI-60 one-dose screen, 48 h (100 = growth as untreated, 0 = no growth, -100 = all killed)
Settings in all cases: 10 µM unless noted
DU-145 prostate = system: DU-145 prostate
K-562 leukemia = system: K-562 leukemia
MALME-3M melanoma = system: MALME-3M melanoma
MDA-MB-231 breast = system: MDA-MB-231 breast
RXF 393 renal = system: RXF 393 renal
SF-268 CNS = system: SF-268 CNS
SF-295 CNS = system: SF-295 CNS
SF-539 CNS = system: SF-539 CNS
UACC-257 melanoma = system: UACC-257 melanoma
M14 melanoma = system: M14 melanoma
HCT-15 colon = system: HCT-15 colon
HT29 colon = system: HT29 colon
SNB-75 CNS = system: SNB-75 CNS
SNB-19 CNS = system: SNB-19 CNS
U251 CNS = system: U251 CNS
PC-3 prostate = system: PC-3 prostate
SK-MEL-5 melanoma = system: SK-MEL-5 melanoma
UACC-62 melanoma = system: UACC-62 melanoma
LOX IMVI melanoma = system: LOX IMVI melanoma
SK-MEL-28 melanoma = system: SK-MEL-28 melanoma

Measured: growth

COc1cc2c(c(OC)c1OC)C(=O)CC(c1cccc(C(=O)Nc3ccc(Br)cc3)c1)O2 (stereo not given)
inactive: DU-145 prostate 73% | MALME-3M melanoma 70% | MDA-MB-231 breast 50.8% | RXF 393 renal 66.5% | SF-268 CNS 64.2% | SF-295 CNS 63.6% | SF-539 CNS 82.8% | UACC-257 melanoma 74.7% | M14 melanoma 57.7% | HCT-15 colon 57.9% | HT29 colon 75% | SNB-75 CNS 51.1% | SNB-19 CNS 80.2% | U251 CNS 83.4% | SK-MEL-5 melanoma 22.3% | UACC-62 melanoma 40.9% | LOX IMVI melanoma 57.9% | SK-MEL-28 melanoma 74.5%
active: K-562 leukemia 6.2% | PC-3 prostate 5.38%

Cc1ccc(C(=O)Nc2ccc(CN3CCN(C)CC3)c(C(F)(F)F)c2)cc1C#Cc1cnc(N)c2ccccc12
active: DU-145 prostate -89.3% | K-562 leukemia -23.5% | MALME-3M melanoma -59.9% | MDA-MB-231 breast -63.4% | RXF 393 renal -75.5% | SF-268 CNS 1.65% | SF-295 CNS -35.9% | SF-539 CNS -84.8% | UACC-257 melanoma -50.3% | M14 melanoma -76.7% | HCT-15 colon -69.2% | HT29 colon -12.8% | SNB-75 CNS -70.4% | SNB-19 CNS -66.1% | U251 CNS -70.5% | PC-3 prostate 3.18% | SK-MEL-5 melanoma -85.4% | UACC-62 melanoma 4.11% | LOX IMVI melanoma -94.5% | SK-MEL-28 melanoma -86%

O=C(Nc1ncc(Cc2ccccc2)s1)c1cc(-c2ccccc2)nc2ccccc12
inactive: DU-145 prostate 110% | K-562 leukemia 103% | MALME-3M melanoma 98% | MDA-MB-231 breast 104% | RXF 393 renal 90.5% | SF-268 CNS 103% | SF-295 CNS 107% | SF-539 CNS 101% | UACC-257 melanoma 92.9% | M14 melanoma 93.3% | HCT-15 colon 94.7% | HT29 colon 104% | SNB-75 CNS 92.6% | SNB-19 CNS 98.1% | U251 CNS 98.2% | PC-3 prostate 94.8% | SK-MEL-5 melanoma 98.8% | UACC-62 melanoma 89.8% | LOX IMVI melanoma 86.7% | SK-MEL-28 melanoma 105%

CCOC(=O)CC1CSC(N/N=C/c2ccc(O)cc2)=N1 (stereo not given)
inactive: DU-145 prostate 106% | K-562 leukemia 99.4% | MALME-3M melanoma 97% | MDA-MB-231 breast 113% | RXF 393 renal 111% | SF-268 CNS 96.2% | SF-295 CNS 99.1% | SF-539 CNS 95.3% | UACC-257 melanoma 108% | M14 melanoma 92% | HCT-15 colon 100% | HT29 colon 106% | SNB-75 CNS 93.4% | SNB-19 CNS 106% | U251 CNS 98.9% | PC-3 prostate 89.5% | SK-MEL-5 melanoma 102% | UACC-62 melanoma 102% | LOX IMVI melanoma 99% | SK-MEL-28 melanoma 107%

CN(C)c1ccc(Cc2cc(-c3ccccc3)nn(C/C(=N/O)c3ccccc3)c2=O)cc1
inactive: DU-145 prostate 91.8% | K-562 leukemia 29.5% | MALME-3M melanoma 66.2% | MDA-MB-231 breast 54% | RXF 393 renal 61.4% | SF-268 CNS 55.8% | SF-295 CNS 45.5% | SF-539 CNS 84.3% | UACC-257 melanoma 62.8% | M14 melanoma 57% | HCT-15 colon 50.1% | HT29 colon 32.9% | SNB-75 CNS 72.9% | SNB-19 CNS 64.4% | U251 CNS 44.3% | PC-3 prostate 30.9% | SK-MEL-5 melanoma 55.8% | UACC-62 melanoma 39.3% | LOX IMVI melanoma 53% | SK-MEL-28 melanoma 72%

CC(CN)[C@@H]1CC[C@]2(CO)CC[C@]3(C)[C@H](CC[C@@H]4[C@@]5(C)CCC(NCCO)C(C)(C)[C@@H]5CC[C@]43C)[C@@H]12 (stereo not given in full)
active: K-562 leukemia -49.4% | MALME-3M melanoma -35.5% | M14 melanoma -2.37% | HT29 colon 1.25% | LOX IMVI melanoma -64.4% | SK-MEL-28 melanoma -5.2%
inactive: DU-145 prostate 63.5% | MDA-MB-231 breast 13.6% | RXF 393 renal 58.6% | SF-268 CNS 60.6% | SF-295 CNS 70.9% | SF-539 CNS 65.8% | UACC-257 melanoma 84.9% | HCT-15 colon 38.4% | SNB-75 CNS 59.5% | SNB-19 CNS 78.5% | U251 CNS 18.4% | PC-3 prostate 69.4% | SK-MEL-5 melanoma 32.9% | UACC-62 melanoma 91.9%

C=CCOC(=O)C1=C(C)N(CC)C(=O)N(CC)C1c1c(Cl)n(C)c2ccccc12 (stereo not given)
inactive: DU-145 prostate 99.4% | K-562 leukemia 93% | MALME-3M melanoma 96.2% | MDA-MB-231 breast 80.6% | RXF 393 renal 98.3% | SF-268 CNS 87.3% | SF-295 CNS 69.3% | SF-539 CNS 88.2% | UACC-257 melanoma 89.9% | M14 melanoma 75.1% | HCT-15 colon 78.4% | HT29 colon 82.3% | SNB-75 CNS 81.6% | SNB-19 CNS 75.6% | U251 CNS 88.3% | PC-3 prostate 50.4% | SK-MEL-5 melanoma 96.5% | UACC-62 melanoma 59.4% | LOX IMVI melanoma 52.8% | SK-MEL-28 melanoma 99.2%

O=C(/C=C/c1ccco1)c1ccc(Nc2ccnc3cc(Cl)ccc23)cc1
active: RXF 393 renal -28.3%
inactive: DU-145 prostate 90.8% | K-562 leukemia 51.2% | MALME-3M melanoma 110% | MDA-MB-231 breast 70.2% | SF-268 CNS 105% | SF-295 CNS 72.5% | SF-539 CNS 92.1% | UACC-257 melanoma 97.8% | M14 melanoma 83.3% | HCT-15 colon 59.7% | HT29 colon 23.4% | SNB-75 CNS 105% | SNB-19 CNS 95.1% | U251 CNS 56.5% | PC-3 prostate 80.5% | SK-MEL-5 melanoma 68.8% | UACC-62 melanoma 108% | LOX IMVI melanoma 76.6% | SK-MEL-28 melanoma 103%

CCCCCCCCOC(=O)c1c(C)[nH]c(/C=C2\N=C(c3ccc[nH]3)C=C2OC)c1C
inactive: DU-145 prostate 23.3% | K-562 leukemia 10.8% | SF-268 CNS 24% | SNB-19 CNS 25.4% | PC-3 prostate 18%
active: MALME-3M melanoma -42.9% | MDA-MB-231 breast -5.15% | RXF 393 renal -19.9% | SF-295 CNS -34.7% | SF-539 CNS 3.4% | UACC-257 melanoma -15.2% | M14 melanoma -56.1% | HCT-15 colon 1.19% | HT29 colon -11.2% | SNB-75 CNS -20.8% | U251 CNS -8.43% | SK-MEL-5 melanoma -99.2% | UACC-62 melanoma -25.7% | LOX IMVI melanoma -44.9% | SK-MEL-28 melanoma -12.5%

CCCCN(CCC#N)C(N)=O
inactive: DU-145 prostate 97.2% | K-562 leukemia 115% | MALME-3M melanoma 98.4% | MDA-MB-231 breast 104% | RXF 393 renal 109% | SF-268 CNS 99.7% | SF-295 CNS 111% | SF-539 CNS 100% | UACC-257 melanoma 101% | M14 melanoma 112% | HCT-15 colon 101% | HT29 colon 114% | SNB-75 CNS 105% | SNB-19 CNS 98.9% | U251 CNS 107% | PC-3 prostate 91.2% | SK-MEL-5 melanoma 99.5% | UACC-62 melanoma 95.4% | LOX IMVI melanoma 105% | SK-MEL-28 melanoma 102%

Cc1cccc(C)c1NC(=O)Nc1ccccc1
inactive: K-562 leukemia 102% | MALME-3M melanoma 98.4% | MDA-MB-231 breast 96.9% | RXF 393 renal 87.3% | SF-268 CNS 96.1% | SF-295 CNS 66.7% | SF-539 CNS 108% | UACC-257 melanoma 98.2% | M14 melanoma 109% | HCT-15 colon 25.5% | HT29 colon 27.3% | SNB-75 CNS 108% | SNB-19 CNS 90.8% | U251 CNS 77.4% | PC-3 prostate 70.7% | SK-MEL-5 melanoma 101% | UACC-62 melanoma 71.6% | LOX IMVI melanoma 69.8% | SK-MEL-28 melanoma 108%
active: DU-145 prostate 9.29%

O=S(=O)(c1ccc(NCSc2nc3ccccc3s2)cc1)c1ccc(NCSc2nc3ccccc3s2)cc1
inactive: DU-145 prostate 106% | K-562 leukemia 77.3% | MALME-3M melanoma 90.5% | MDA-MB-231 breast 86.4% | RXF 393 renal 99.1% | SF-268 CNS 97.5% | SF-295 CNS 98.6% | SF-539 CNS 103% | UACC-257 melanoma 94.7% | M14 melanoma 96.1% | HCT-15 colon 106% | HT29 colon 87.8% | SNB-75 CNS 81.6% | SNB-19 CNS 95.9% | U251 CNS 90.6% | PC-3 prostate 64.9% | SK-MEL-5 melanoma 97% | UACC-62 melanoma 83.5% | LOX IMVI melanoma 91.1% | SK-MEL-28 melanoma 110%

CS(=O)(=O)Nc1cc(-c2ccc3ncnc(Nc4cccc(Cl)c4)c3c2)cnc1Cl
active: MALME-3M melanoma -25.7% | MDA-MB-231 breast 7.96% | RXF 393 renal -44% | SF-295 CNS -22.6% | SF-539 CNS -22% | UACC-257 melanoma -3.23% | M14 melanoma -2.15% | HCT-15 colon 4.71% | HT29 colon 2.65% | SNB-75 CNS -10.4% | U251 CNS -2.63% | PC-3 prostate -2.27% | SK-MEL-5 melanoma -95.6% | UACC-62 melanoma -23.6% | LOX IMVI melanoma -35.5% | SK-MEL-28 melanoma 5.51%
inactive: DU-145 prostate 14.5% | K-562 leukemia 18.9% | SF-268 CNS 13.9% | SNB-19 CNS 18%

COc1ccc(-c2nc3cc(C(=O)NC4CCCCC4)ccc3n2C2CCCCC2)cc1
inactive: DU-145 prostate 99.7% | K-562 leukemia 49.5% | MALME-3M melanoma 95.8% | MDA-MB-231 breast 101% | RXF 393 renal 100% | SF-268 CNS 91.7% | SF-295 CNS 78.3% | SF-539 CNS 88% | UACC-257 melanoma 104% | M14 melanoma 88.7% | HCT-15 colon 21.5% | HT29 colon 38.3% | SNB-75 CNS 91.6% | SNB-19 CNS 109% | U251 CNS 91.5% | PC-3 prostate 95.8% | SK-MEL-5 melanoma 65.3% | UACC-62 melanoma 95.3% | LOX IMVI melanoma 76.9% | SK-MEL-28 melanoma 100%

COc1cc(C(=O)c2c(-c3ccccc3)oc3ccccc23)cc(OC)c1O
inactive: DU-145 prostate 26% | K-562 leukemia 17.4% | MALME-3M melanoma 48.5% | MDA-MB-231 breast 59.7% | SF-268 CNS 59.9% | SF-295 CNS 14.3% | UACC-257 melanoma 73.2% | M14 melanoma 16.6% | HCT-15 colon 32.1% | HT29 colon 109% | SNB-19 CNS 32.8% | U251 CNS 25.6% | PC-3 prostate 43.9% | SK-MEL-5 melanoma 16.4% | UACC-62 melanoma 35.2% | LOX IMVI melanoma 37.2% | SK-MEL-28 melanoma 66%
active: RXF 393 renal -2.49% | SF-539 CNS 8.35% | SNB-75 CNS -1.53%
